# According to PubChem BioAssay (NCATS):
# Results filed as inconclusive are left out. Where a call stands in place of a potency, no number is given. Active and inactive are the calls of the source. Unless noted, calls come from the whole dose curve; as a rule, active = well fitted curve in the direction sought with a large enough effect; inconclusive = small, poorly fitted or top-dose-only effect, or another doubt; inactive = no such curve, though single readings can be large; an effect the other way counts as inactive or inconclusive. Residues, ends and D or L forms follow the SMILES beside them.
# Legend:
# [1] = target: Glucocorticoid receptor (Homo sapiens) (UniProt P04150); test: GR-GFP Redistribution (AID 450;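 active = compounds whose dose series gives a full or clear partial fitted curve of increased nuclear translocation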; note: potency is the fitted concentration of half-maximal effect); settings: U2OS GR-GFP nuclear translocation, laser cytometry, 2 h
# Sequence of Glucocorticoid receptor (Homo sapiens) (P04150 whole entry, looked up, the tested form may be a part): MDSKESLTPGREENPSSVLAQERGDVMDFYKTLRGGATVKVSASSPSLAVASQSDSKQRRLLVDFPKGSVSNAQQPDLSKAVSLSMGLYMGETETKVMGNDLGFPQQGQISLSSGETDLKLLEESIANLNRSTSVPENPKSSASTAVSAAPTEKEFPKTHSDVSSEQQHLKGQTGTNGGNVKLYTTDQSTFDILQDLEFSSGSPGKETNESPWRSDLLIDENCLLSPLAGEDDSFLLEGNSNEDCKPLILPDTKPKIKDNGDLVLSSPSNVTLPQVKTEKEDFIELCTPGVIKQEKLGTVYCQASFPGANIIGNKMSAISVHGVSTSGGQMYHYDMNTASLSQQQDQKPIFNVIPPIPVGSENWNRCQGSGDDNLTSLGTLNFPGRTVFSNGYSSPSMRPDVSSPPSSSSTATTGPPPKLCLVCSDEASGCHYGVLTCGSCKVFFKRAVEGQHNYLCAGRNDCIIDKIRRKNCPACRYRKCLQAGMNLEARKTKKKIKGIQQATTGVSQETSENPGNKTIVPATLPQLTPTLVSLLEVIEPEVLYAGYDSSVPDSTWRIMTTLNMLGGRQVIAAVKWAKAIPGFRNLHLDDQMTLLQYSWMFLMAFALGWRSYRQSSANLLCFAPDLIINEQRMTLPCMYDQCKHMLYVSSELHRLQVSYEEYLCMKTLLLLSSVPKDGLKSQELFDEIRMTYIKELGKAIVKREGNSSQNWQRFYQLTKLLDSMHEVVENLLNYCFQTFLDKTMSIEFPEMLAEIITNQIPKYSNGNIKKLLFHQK
# [2] = target: Glucocorticoid receptor (Homo sapiens) (UniProt P04150); test: GR-EFC Redistribution (AID 451; calls by dose curve; note: potency is the fitted concentration of half-maximal effect); settings: CHO-K1 GR-EFC translocation, beta-gal luminescence, 2 h
# Procedure, shortened: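 Translocation of GR-ED fusion to nuclear EA restores b-gal, read by luminescence after 1 h room-temperature detection. Engineered CHO-K1 biosensor cells, 1,000/well, exposed 2 h at 37 C to titrations up to 46 uM final.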
# [3] = target: Mitogen-activated protein kinase 10 (Mus musculus) (UniProt Q61831); test: JNK3 AlphaScreen Assay (AID 530; active = well fitted curve in either direction with a large enough effect, not every such curve was filed as active;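 note: kinase came from lysate of stimulated human HepG2 cells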; note: potency is the fitted concentration of half-maximal effect;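 for activity change, negative = inhibition: signal reports phosphorylation of biotinylated GST-cJun 1-79 at Ser73 with 10 µM ATP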); settings: JNK3 lysate, c-Jun phosphorylation; series mostly up to 57.1 µM
# Procedure, shortened: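 Kinase buffer: 20 mM Tris-HCl pH 7.6, 10 mM MgCl2, 1 mM DTT, 0.1 mM Na3VO4, 0.01% Tween-20; ATP 10 uM. Substrate biotin-GST-cJun(1-79), enzyme from activated HepG2 lysates. Detection by Ser73 phospho-antibody AlphaScreen.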
# [4] = target: Cytochrome P450 2C9 (Homo sapiens) (UniProt P11712); test: qHTS Assay for Inhibitors and Substrates of Cytochrome P450 2C9 (AID 883); settings: recombinant CYP2C9, luciferin-H luminescence, 60 min; series mostly up to 57.1 µM; note: potency is the fitted concentration of half-maximal effect; nearly all actives have a fitted effect of over 60% in size
# Sequence of Cytochrome P450 2C9 (Homo sapiens) (P11712 whole entry, looked up): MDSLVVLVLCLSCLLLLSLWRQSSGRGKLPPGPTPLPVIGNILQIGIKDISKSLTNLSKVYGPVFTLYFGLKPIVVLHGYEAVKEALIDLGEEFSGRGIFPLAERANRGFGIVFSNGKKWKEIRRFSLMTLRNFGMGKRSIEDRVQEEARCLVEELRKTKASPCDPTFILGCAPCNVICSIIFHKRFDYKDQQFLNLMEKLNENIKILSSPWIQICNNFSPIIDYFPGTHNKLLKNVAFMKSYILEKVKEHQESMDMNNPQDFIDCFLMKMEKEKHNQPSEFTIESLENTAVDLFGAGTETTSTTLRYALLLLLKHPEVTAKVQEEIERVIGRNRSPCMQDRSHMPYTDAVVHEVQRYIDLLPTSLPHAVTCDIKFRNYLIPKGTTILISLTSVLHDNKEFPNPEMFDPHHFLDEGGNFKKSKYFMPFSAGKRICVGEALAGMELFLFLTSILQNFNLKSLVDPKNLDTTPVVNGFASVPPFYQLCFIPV
# Procedure, shortened: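 Turnover of Luciferin-H (100uM, KM) by 10nM human CYP2C9 was measured over 60 min at 37C with NADPH regeneration; inhibitors and some substrates reduce luminescence. Data normalized to sulphaphenazole 57uM.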
# [5] = target: Cytochrome P450 2D6 (Homo sapiens) (UniProt P10635); test: qHTS Assay for Inhibitors and Substrates of Cytochrome P450 2D6 (AID 891); settings: recombinant CYP2D6, luciferin-ME EGE luminescence; series mostly up to 57.1 µM; note: potency is the fitted concentration of half-maximal effect; nearly all actives have a fitted effect of over 60% in size
# Sequence of Cytochrome P450 2D6 (Homo sapiens) (P10635 whole entry, looked up): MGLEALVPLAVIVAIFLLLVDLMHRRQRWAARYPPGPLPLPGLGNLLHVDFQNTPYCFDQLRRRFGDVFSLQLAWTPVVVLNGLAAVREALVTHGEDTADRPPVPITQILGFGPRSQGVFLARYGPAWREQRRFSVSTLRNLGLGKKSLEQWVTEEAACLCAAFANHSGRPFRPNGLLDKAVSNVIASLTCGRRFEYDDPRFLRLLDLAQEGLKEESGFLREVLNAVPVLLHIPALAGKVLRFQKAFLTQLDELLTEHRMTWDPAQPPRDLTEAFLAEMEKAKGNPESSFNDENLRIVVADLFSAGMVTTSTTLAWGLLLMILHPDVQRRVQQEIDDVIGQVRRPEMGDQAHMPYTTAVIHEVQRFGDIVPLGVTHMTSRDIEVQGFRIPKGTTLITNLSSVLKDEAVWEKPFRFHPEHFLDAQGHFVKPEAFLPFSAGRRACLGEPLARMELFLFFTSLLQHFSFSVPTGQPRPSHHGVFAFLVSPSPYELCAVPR
# Procedure, shortened: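 Luminescent read-out of luciferin formed by 5 nM human CYP2D6 demethylating 30 uM Luciferin-ME EGE (Km level) over 60 min at room temperature after NADPH regeneration addition. Data normalized to full inhibition by 1.43 uM quinidine.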
# [6] = target: Cytochrome P450 2C19 (Homo sapiens) (UniProt P33261); test: qHTS Assay for Inhibitors and Substrates of Cytochrome P450 2C19 (AID 899); settings: recombinant CYP2C19, luciferin-H EGE luminescence; series mostly up to 57.1 µM; note: nearly all actives have a fitted effect of over 60% in size; note: potency is the fitted concentration of half-maximal effect
# Sequence of Cytochrome P450 2C19 (Homo sapiens) (P33261 whole entry, looked up): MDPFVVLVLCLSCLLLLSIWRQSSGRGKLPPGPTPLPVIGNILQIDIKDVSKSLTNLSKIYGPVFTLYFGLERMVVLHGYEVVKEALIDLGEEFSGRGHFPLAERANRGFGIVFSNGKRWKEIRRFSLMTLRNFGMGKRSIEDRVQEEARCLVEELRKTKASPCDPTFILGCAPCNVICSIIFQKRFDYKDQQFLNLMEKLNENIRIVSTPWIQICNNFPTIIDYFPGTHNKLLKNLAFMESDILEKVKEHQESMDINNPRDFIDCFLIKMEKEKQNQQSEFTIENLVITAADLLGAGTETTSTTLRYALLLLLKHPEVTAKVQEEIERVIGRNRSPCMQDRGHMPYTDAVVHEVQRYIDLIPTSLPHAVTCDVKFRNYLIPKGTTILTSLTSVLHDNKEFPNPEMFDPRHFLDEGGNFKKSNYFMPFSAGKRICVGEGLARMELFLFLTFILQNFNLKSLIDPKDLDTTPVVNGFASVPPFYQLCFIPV
# Procedure, shortened: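 Reactions contain 5nM enzyme, 10uM Luciferin-H EGE (KM) and 50mM KPO4; compound preincubates 10 min at 37C, NADPH regeneration starts turnover for 60 min. Luminescence after detection reagent gives activity.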
# [7] = qHTS Assay for Lipid Storage Modulators (AID 1519; calls by dose curve); settings: Drosophila S3 cells, BODIPY lipid droplet/cell ratio, laser cytometry, cells loaded with oleic acid; for activity change, negative = inhibition: at 57.5 µM (top of the series)
# Procedure, shortened: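 Cells seeded at 5,000 per well were treated with compounds over a concentration series and loaded with oleic acid (400 uM, as added). Lipid droplet fluorescence (488 nm excitation, 500-530 nm channel) was read by laser-scanning cytometry and normalized to 20 uM Triacsin C.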
# [8] = target: Ubiquitin carboxyl-terminal hydrolase 1 (Homo sapiens) (UniProt O94782); test: Inhibitors of USP1/UAF1: Pilot qHTS (AID 504865); settings: purified USP1/UAF1, Ub-rhodamine cleavage fluorescence; series mostly up to 114 µM; note: nearly all actives have a fitted effect of over 35% in size; note: potency is the fitted concentration of half-maximal effect;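 for activity change, negative = inhibition: rhodamine fluorescence freed from ubiquitin-rhodamine substrate followed over time; top concentration of the series differs between compounds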
# Sequence of Ubiquitin carboxyl-terminal hydrolase 1 (Homo sapiens) (O94782 whole entry, looked up): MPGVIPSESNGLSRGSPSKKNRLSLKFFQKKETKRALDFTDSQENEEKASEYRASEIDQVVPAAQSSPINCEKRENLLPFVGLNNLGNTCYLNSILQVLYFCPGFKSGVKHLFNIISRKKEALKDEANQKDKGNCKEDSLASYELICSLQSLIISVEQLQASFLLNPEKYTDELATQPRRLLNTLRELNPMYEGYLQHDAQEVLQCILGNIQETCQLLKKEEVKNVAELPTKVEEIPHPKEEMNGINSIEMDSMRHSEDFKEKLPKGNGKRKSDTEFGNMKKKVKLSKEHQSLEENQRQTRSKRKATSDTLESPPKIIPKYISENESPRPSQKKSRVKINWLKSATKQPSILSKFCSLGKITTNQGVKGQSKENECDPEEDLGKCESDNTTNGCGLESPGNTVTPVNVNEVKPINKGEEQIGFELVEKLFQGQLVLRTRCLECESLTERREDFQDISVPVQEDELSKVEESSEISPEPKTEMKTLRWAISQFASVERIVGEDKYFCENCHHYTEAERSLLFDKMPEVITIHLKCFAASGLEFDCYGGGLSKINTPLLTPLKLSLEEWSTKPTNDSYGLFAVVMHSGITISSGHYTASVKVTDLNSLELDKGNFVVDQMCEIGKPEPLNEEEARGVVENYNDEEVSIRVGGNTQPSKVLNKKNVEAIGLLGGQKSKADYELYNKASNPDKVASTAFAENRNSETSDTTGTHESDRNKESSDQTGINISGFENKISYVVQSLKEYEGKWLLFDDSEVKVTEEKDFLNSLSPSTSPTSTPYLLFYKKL
# Procedure, shortened: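 In 50mM HEPES pH 7.8 containing 0.5mM EDTA, 1mM TCEP, 0.1 mg/ml BSA and 0.01% Tween-20, 1nM USP1/UAF1 is exposed to compound for 15 min, then Ub-Rho (150nM final) is added and fluorescence is read over time.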
# [9] = target: DNA dC->dU-editing enzyme APOBEC-3G (Homo sapiens) (UniProt Q9HC16); test: qHTS for inhibitors of Vif-A3G interactions: Validation (AID 588379); settings: Vif-A3G protein interaction assay; series mostly up to 46.1 µM
# Sequence of DNA dC->dU-editing enzyme APOBEC-3G (Homo sapiens) (Q9HC16 whole entry, looked up): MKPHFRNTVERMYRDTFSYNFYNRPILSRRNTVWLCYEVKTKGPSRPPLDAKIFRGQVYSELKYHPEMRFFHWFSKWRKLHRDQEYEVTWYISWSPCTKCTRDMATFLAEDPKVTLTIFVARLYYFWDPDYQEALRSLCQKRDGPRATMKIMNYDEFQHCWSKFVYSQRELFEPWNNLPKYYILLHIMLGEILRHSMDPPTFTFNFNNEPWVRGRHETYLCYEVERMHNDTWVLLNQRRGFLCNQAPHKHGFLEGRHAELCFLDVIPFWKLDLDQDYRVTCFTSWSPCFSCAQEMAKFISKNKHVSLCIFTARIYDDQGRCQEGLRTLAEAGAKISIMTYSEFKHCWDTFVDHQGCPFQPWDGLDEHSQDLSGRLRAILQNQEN
# Procedure, shortened: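 Yellow fluorescence (Ex 488, Em 500-530) of Vif-coexpressing HeLa A3G-eYFP cells, scanned by Acumen cytometer, reports blocked A3G degradation. Cells plated at 700/well overnight at 37 deg C before compound addition, then a further overnight compound incubation at 37 deg C.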
# [10] = test system: Zika virus NS2B-NS3 protease; test: Primary screen GU AMC qHTS for Zika virus inhibitors (AID 1347154); settings: Zika NS2B-NS3 unlinked protease, AMC fluorogenic substrate; series mostly up to 54.1 µM; note: nearly all actives have a fitted effect of over 70% in size
# Procedure, shortened: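 Fluorogenic AMC-substrate cleavage by noncovalent NS2B-NS3 protease complex (25 nM, pH 8.0 Tris buffer with Tween 20) followed for 15 minutes at room temperature (~20% conversion). Percent inhibition from ex340/em450 signal change, fitted by 4-parameter Hill equation.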
# [11] = Primary qHTS for small molecule stabilizers of the endoplasmic reticulum resident proteome: Secreted ER Calcium Modulated Protein (SERCaMP) assay (AID 1508630); settings: SH-SY5Y GLuc-SERCaMP (Gaussia luciferase released on ER calcium loss) secretion, thapsigargin, luminescence; series mostly up to 38.4 µM
# Procedure, shortened: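 The SH-SY5Y reporter protocol was run at 3 concentrations up to 38.3 uM (primary) or 11 concentrations (follow-up): 16 h compound, 100 nM thapsigargin for 4 h, then extracellular luciferase luminescence.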
# [12] = target: 3',5'-cyclic-AMP phosphodiesterase 4B (Homo sapiens) (UniProt Q07343); test: qHTS Assay for Inhibitors of PDE-IV (AID 607; active = well fitted activation curve with a large enough effect in the main read-out, with a control signal flat, not every such curve was filed as active); settings: HEK293 ACTOne CNG channel cells, membrane potential fluorescence; series mostly up to 22.9 µM
# Sequence of 3',5'-cyclic-AMP phosphodiesterase 4B (Homo sapiens) (Q07343 whole entry, looked up): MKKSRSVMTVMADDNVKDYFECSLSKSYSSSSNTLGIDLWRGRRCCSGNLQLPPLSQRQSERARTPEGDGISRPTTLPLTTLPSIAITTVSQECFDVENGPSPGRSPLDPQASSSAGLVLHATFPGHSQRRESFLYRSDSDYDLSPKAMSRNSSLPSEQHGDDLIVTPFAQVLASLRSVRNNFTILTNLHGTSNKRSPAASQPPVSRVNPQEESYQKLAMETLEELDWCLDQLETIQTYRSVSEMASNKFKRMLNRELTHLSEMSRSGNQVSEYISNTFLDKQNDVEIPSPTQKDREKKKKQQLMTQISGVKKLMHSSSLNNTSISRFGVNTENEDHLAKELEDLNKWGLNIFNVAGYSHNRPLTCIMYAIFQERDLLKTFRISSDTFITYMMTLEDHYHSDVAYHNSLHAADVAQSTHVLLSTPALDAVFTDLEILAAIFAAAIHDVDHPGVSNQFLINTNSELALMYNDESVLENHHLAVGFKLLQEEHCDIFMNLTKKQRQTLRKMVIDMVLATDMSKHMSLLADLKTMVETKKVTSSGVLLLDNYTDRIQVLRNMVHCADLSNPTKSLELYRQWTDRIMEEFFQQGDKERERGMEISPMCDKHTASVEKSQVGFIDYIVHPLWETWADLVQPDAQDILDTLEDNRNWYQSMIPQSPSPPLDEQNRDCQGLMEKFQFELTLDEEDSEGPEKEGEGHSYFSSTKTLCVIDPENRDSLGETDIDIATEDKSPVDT
# Procedure, shortened: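 HEK293 ACTOne cells with CNG channel (1000/well), endogenous PDE4; membrane potential dye, compounds up to 22.9 uM final. Fluorescence Ex 535/Em 590; RO 20-1724 (100 uM final) as reference.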
# [13] = target: Cytochrome P450 3A4 (Homo sapiens) (UniProt P08684); test: qHTS Assay for Activators of Cytochrome P450 3A4 (AID 885); settings: recombinant CYP3A4, Luciferin-PPXE luminescence, 60 min; series mostly up to 57.1 µM; note: nearly all actives have a fitted effect of over 65% in size
# Sequence of Cytochrome P450 3A4 (Homo sapiens) (P08684 whole entry, looked up): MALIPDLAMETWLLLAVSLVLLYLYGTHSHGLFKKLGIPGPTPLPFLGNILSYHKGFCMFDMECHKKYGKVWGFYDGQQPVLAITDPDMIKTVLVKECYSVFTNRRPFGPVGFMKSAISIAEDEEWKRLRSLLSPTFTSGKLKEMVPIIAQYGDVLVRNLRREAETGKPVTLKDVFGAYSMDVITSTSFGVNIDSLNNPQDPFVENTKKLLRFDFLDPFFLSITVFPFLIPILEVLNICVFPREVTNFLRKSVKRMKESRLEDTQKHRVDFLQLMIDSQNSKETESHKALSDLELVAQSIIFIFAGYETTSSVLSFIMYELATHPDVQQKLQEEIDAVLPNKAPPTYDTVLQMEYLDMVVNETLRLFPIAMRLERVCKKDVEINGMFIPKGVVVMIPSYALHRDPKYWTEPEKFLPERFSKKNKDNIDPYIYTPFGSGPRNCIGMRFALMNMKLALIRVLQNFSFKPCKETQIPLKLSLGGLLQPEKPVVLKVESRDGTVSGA
# Procedure, shortened: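 Human CYP3A4 dealkylates Luciferin-PPXE to luciferin, which luciferase detection converts to light. Substrate was at its KM (25uM), buffer 200mM KPO4, reaction 60 min at RT.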
# [14] = measured here: cell count channel max response
# [15] = measured here: lipid channel max response
Compound,Potency [1],Potency [2],Potency [3],Potency [4],Potency [5],Potency [6],"activity change, negative = inhibition [7]","max response [7, 14] [%]","max response [7, 15] [%]",Potency [8],Potency [9],Potency [10],Potency [11],Potency [12],Potency [13]
CCCN=C(N)NCCC[C@H](N)C(=O)O,> 46 µM (inactive),> 46 µM (inactive),inactive,3.98 µM (active),7.94 µM (active),2 µM (active),-1.86% (inactive),-18.5,-20.5,inactive,inactive,inactive,inactive,–,–
C=CC1=C(C)C2=NC1=CC1=NC(=CC3=NC(=CC4=NC(=C2)C(C)=C4CCC(=O)O)C(CCC(=O)O)=C3C)C(C=C)=C1C.[Zn],–,–,794 nM [activator] (active),–,–,inactive,-3.5% (inactive),-8.49,-12,44.7 µM (active),inactive,inactive,inactive,inactive,–
O=C(O)[C@H]1CN[C@H](C(=O)O)C1,> 46 µM (inactive),–,inactive,–,–,inactive,1.7% (inactive),-9.77,-9.55,inactive,inactive,inactive,inactive,–,–
CC(=O)NCC(=O)N[C@H](CCC(=O)O)C(=O)O (HELM PEPTIDE1{[ac].G.[dE]}$$$$V2.0),> 46 µM (inactive),> 46 µM (inactive),inactive,–,–,–,3.36% (inactive),6.18,9.84,inactive,inactive,inactive,inactive,inactive,–
C[C@@H](CC(=O)O)[C@@H](N)C(=O)O,> 46 µM (inactive),> 46 µM (inactive),inactive,–,–,–,-3.19% (inactive),-10.3,-14.3,–,inactive,inactive,inactive,inactive,–
O=C(Nc1ccccc1)N[C@H]1C[C@H](C(=O)O)Nc2cc(Cl)cc(Cl)c21,–,> 46 µM (inactive),–,–,–,–,6.02% (inactive),-4.62,0.745,–,inactive,inactive,inactive,inactive,inactive
Nc1nc2c(nc(Br)n2[C@@H]2O[C@H]3COP(=O)(O)O[C@H]3[C@@H]2O)c(=O)[nH]1,> 46 µM (inactive),–,–,–,–,–,-3.52% (inactive),-4.09,-7.98,inactive,inactive,inactive,inactive,–,–
COc1ccccc1N1CCN(CCCCN2C(=O)CCC2=O)CC1,> 46 µM (inactive),–,inactive,3.98 µM (active),–,–,-4.36% (inactive),-1.96,-4.4,inactive,inactive,inactive,inactive,inactive,–
CCOC(=O)C(CCc1ccccc1)NC1CCc2ccccc2N(CC(=O)O)C1=O (configuration not stated),–,–,–,–,–,–,1.93% (inactive),11.8,17.9,inactive,–,inactive,inactive,–,–
O=C1CC2(CCCC2)CC(=O)N1CCNC[C@H]1COc2ccccc2O1,–,–,–,–,0.126 µM (active),–,-0.603% (inactive),16.6,17.5,inactive,inactive,inactive,inactive,inactive,–
